In PubChem BioAssay (NCI):
Compounds without any hit were thinned out: in the full panel of roughly 83,000, 20% have a hit.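 Negative percent growth values reflect cell death: -40 means 40% of the cells present at the start died, and -100 means all died.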 The source made the active and inactive calls. How the source made its calls: active means growth percent below 10; inactive means the rest.

Columns and labels:
Test in all cases: NCI-60 one-dose screen, 48 h (100 = growth as untreated, 0 = no growth, -100 = all killed)
Settings in all cases: 10 µM unless noted
NCI-H23 lung = system: NCI-H23 lung
NCI-H226 lung = system: NCI-H226 lung
NCI-H322M lung = system: NCI-H322M lung
HOP-62 NSCLC = system: HOP-62 NSCLC
NCI-H460 lung = system: NCI-H460 lung
HOP-92 NSCLC = system: HOP-92 NSCLC
NCI-H522 lung = system: NCI-H522 lung
A549/ATCC NSCLC = system: A549/ATCC NSCLC
786-0 renal = system: 786-0 renal
COLO 205 colon = system: COLO 205 colon

Measured: growth

CC1=NN(C2=NC(=O)C(CC(=O)Nc3ccccc3C(F)(F)F)S2)C(c2ccc(N(C)C)cc2)C1 (stereo not given)
inactive: NCI-H23 lung 72.6% | NCI-H226 lung 53.1% | NCI-H322M lung 76.1% | HOP-62 NSCLC 78.3% | NCI-H460 lung 39.6% | NCI-H522 lung 33.1% | A549/ATCC NSCLC 38.2% | 786-0 renal 61.4% | COLO 205 colon 63.5%
active: HOP-92 NSCLC 7.13%

Cc1ccc(C(=O)Nc2cc(-c3ccncc3)cc(C(F)(F)F)c2)cc1C#Cc1cnc2cccnn12
inactive: NCI-H23 lung 35.5% | NCI-H226 lung 27.9% | NCI-H322M lung 79% | HOP-62 NSCLC 44.3% | NCI-H460 lung 51.8% | HOP-92 NSCLC 31.7% | NCI-H522 lung 33.1% | A549/ATCC NSCLC 48.6% | 786-0 renal 46.3% | COLO 205 colon 32.3%

COc1ccc(N=Nc2c(N)nn3c(N)c(C#N)c(-c4ccccc4)nc23)cc1
inactive: NCI-H23 lung 32.3% | NCI-H322M lung 45.7% | NCI-H460 lung 16.1% | A549/ATCC NSCLC 53.1% | 786-0 renal 13.8% | COLO 205 colon 80.8%
active: NCI-H226 lung 0.868% | HOP-62 NSCLC -1.62% | HOP-92 NSCLC -9.66% | NCI-H522 lung -4.5%

Cc1ccc(C2CC(c3ccc(S(=O)(=O)NCCNc4nc(N(C)C)nc(N5CCOCC5)n4)cc3)=Nc3c(N)nc(N)nc3N2)cc1 (stereo not given)
active: HOP-92 NSCLC -9.13%
inactive: NCI-H23 lung 72% | NCI-H226 lung 63.8% | NCI-H322M lung 77.3% | HOP-62 NSCLC 63.9% | NCI-H460 lung 53.6% | NCI-H522 lung 80.1% | A549/ATCC NSCLC 62.2% | 786-0 renal 32.8% | COLO 205 colon 72.3%

O=C(COc1ccc(/C=C2/C(=O)Nc3ccc(Cl)cc32)cc1)Nc1ccc(Br)cc1
active: NCI-H23 lung -53.6% | NCI-H226 lung -48.5% | NCI-H322M lung 0.856% | HOP-62 NSCLC -72.6% | NCI-H460 lung -31.6% | HOP-92 NSCLC -48.4% | NCI-H522 lung -35% | A549/ATCC NSCLC -66.2% | 786-0 renal -78.9% | COLO 205 colon 2.47%

Clc1ccc2c(NCCNC34CC5CC(CC(C5)C3)C4)ccnc2c1
active: NCI-H23 lung -73.2% | NCI-H226 lung -24.4% | NCI-H322M lung -61.7% | HOP-62 NSCLC -76.7% | NCI-H460 lung -63.1% | HOP-92 NSCLC -64.7% | NCI-H522 lung -76.7% | A549/ATCC NSCLC -33% | 786-0 renal -79.8% | COLO 205 colon -58.1%

COc1cc(CNC(=O)C[C@H](C)CCC=C(C)C)ccc1OCc1cn(-c2ccccc2F)nn1
inactive: NCI-H23 lung 68.3% | NCI-H226 lung 73.3% | NCI-H322M lung 92.7% | HOP-62 NSCLC 46.7% | NCI-H460 lung 89% | NCI-H522 lung 57.1% | A549/ATCC NSCLC 80.6% | 786-0 renal 43.6% | COLO 205 colon 112%
active: HOP-92 NSCLC 4.63%

CCN(C(=O)CN1C(=O)/C(=C/c2ccco2)SC1=S)C1CCS(=O)(=O)C1 (stereo not given)
inactive: NCI-H23 lung 99.9% | NCI-H226 lung 99.1% | NCI-H322M lung 99.8% | HOP-62 NSCLC 123% | NCI-H460 lung 101% | HOP-92 NSCLC 103% | NCI-H522 lung 47.5% | A549/ATCC NSCLC 102% | 786-0 renal 101% | COLO 205 colon 120%

CN(C)CCCNC(=S)Nc1ccc(/C=C/c2ccc(Cl)cc2)cc1
active: NCI-H23 lung -89.2% | NCI-H226 lung -20.2% | NCI-H322M lung -95% | HOP-62 NSCLC -50.8% | NCI-H460 lung -35.8% | HOP-92 NSCLC -53.3% | NCI-H522 lung -51.9% | A549/ATCC NSCLC -36% | 786-0 renal -37.4% | COLO 205 colon -58%

C/C(=N\Nc1ccc(S(N)(=O)=O)cc1)c1cnn(-c2cc(=O)[nH]c3ccc(Br)cc23)c1C
inactive: NCI-H23 lung 69.9% | NCI-H226 lung 62.3% | NCI-H322M lung 77.7% | HOP-62 NSCLC 63.4% | NCI-H460 lung 77.9% | A549/ATCC NSCLC 100% | 786-0 renal 85.9% | COLO 205 colon 85.5%
active: HOP-92 NSCLC -2.47% | NCI-H522 lung 5.07%

O=c1c(-c2nc(-c3ccccc3)c(-c3ccccc3)[nH]2)coc2ccc(F)cc12
inactive: NCI-H23 lung 60.7% | NCI-H226 lung 65.1% | NCI-H322M lung 73.1% | HOP-62 NSCLC 70.1% | NCI-H460 lung 19% | HOP-92 NSCLC 88.1% | NCI-H522 lung 71.7% | A549/ATCC NSCLC 40% | 786-0 renal 87.2% | COLO 205 colon 53%

COc1nc(N)ncc1-c1ccc2ncnc(N3CCc4cc(F)c(Cl)cc43)c2c1
inactive: NCI-H23 lung 34.2% | NCI-H522 lung 41.1%
active: NCI-H226 lung -40.3% | NCI-H322M lung 3.86% | HOP-62 NSCLC -54.4% | NCI-H460 lung -21.5% | HOP-92 NSCLC -23.8% | A549/ATCC NSCLC 3.34% | 786-0 renal -74.9% | COLO 205 colon -55.5%

COc1ccc2[nH]c(=O)cc(-n3ncc(C(=O)/C=C/c4cc(OC)c(OC)c(OC)c4)c3C)c2c1
inactive: HOP-92 NSCLC 44.2%
active: NCI-H23 lung -45.1% | NCI-H226 lung -21.7% | NCI-H322M lung 5.89% | HOP-62 NSCLC 0.688% | NCI-H460 lung -30.4% | NCI-H522 lung -81.1% | A549/ATCC NSCLC 8.31% | 786-0 renal -15% | COLO 205 colon -92.5%
